# Several values for one entry are separate records, joined by “and”; a condition that tells them apart may be missing. Equal values may be shown once. Records with an inconclusive call do not appear. Where a call stands in place of a potency, no number is given. Some structures have more than one record in an assay (separate samples or runs), and their calls can disagree. Activity calls are given as the source filed them. Unless noted, calls come from the whole dose curve; as a rule, active = well fitted curve in the direction sought with a large enough effect in the repeat runs; inconclusive = weak or mixed curves; inactive = no such curve, though single readings can be large; an effect the other way counts as inactive or inconclusive.
# Key:
# [1] = qHTS assay to identify small molecule antagonists of the glucocorticoid receptor (GR) signaling pathway - cell viability counter screen (AID 720693); note: nearly all actives have a fitted effect of over 55% in size
# [2] = qHTS assay for identifying genotoxic compounds that show differential cytotoxicity against isogenic chicken DT40 cell lines with known DNA damage response pathways - wild type cell line (AID 743012); note: nearly all actives have a fitted effect of over 60% in size; note: potency is the fitted concentration of half-maximal effect
# Summary of the method: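 Viability of DNA repair-proficient chicken DT40 cells was assessed by CellTiter-Glo luminescence following 40 h compound exposure at 37 C/5% CO2.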
# [3] = qHTS assay for identifying genotoxic compounds that show differential cytotoxicity against isogenic chicken DT40 cell lines with known DNA damage response pathways - Rev3 mutant cell line (AID 743014); note: nearly all actives have a fitted effect of over 55% in size; note: potency is the fitted concentration of half-maximal effect
# [4] = qHTS assay for identifying genotoxic compounds that show differential cytotoxicity against isogenic chicken DT40 cell lines with known DNA damage response pathways - Rad54/Ku70 mutant cell line (AID 743015); note: nearly all actives have a fitted effect of over 60% in size; note: potency is the fitted concentration of half-maximal effect
# [5] = qHTS assay to identify small molecule antagonists of the androgen receptor (AR) signaling pathway - cell viability counter screen (AID 743033; note: nearly all actives have a fitted effect of over 45% in size)
# [6] = qHTS assay to identify small molecule antagonists of the androgen receptor (AR) signaling pathway using the MDA cell line - cell viability counter screen (AID 743041; note: nearly all actives have a fitted effect of over 45% in size)
# Summary of the method: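 qHTS viability read-out; MDA-kb2 AR-luc; R1881-stimulated; 16 h exposure at 37C, 0% CO2; CellTiter-Fluor, 30 min; fluorescence intensity.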
# [7] = tested on: thyroid hormone receptor (rat, GH3 cells); experiment: qHTS assay to identify small molecule agonists of the thyroid receptor (TR) signaling pathway (AID 743066; calls by dose curve)
# [8] = qHTS assay to identify small molecule antagonists of the estrogen receptor alpha (ER-alpha) signaling pathway using the BG1 cell line - cell viability counter screen (AID 743081);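 note: compound given together with 17beta-estradiol as the ER stimulus; series mostly up to about 70 µM; nearly all actives have a fitted effect of over 45% in size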
# Aromatase (Homo sapiens) = Aromatase (Homo sapiens) (UniProt P11511); experiment: qHTS assay to identify aromatase inhibitors (AID 743083); note: nearly all actives have a fitted effect of over 55% in size; note: potency is the fitted concentration of half-maximal effect
# Aromatase (Homo sapiens), sequence (P11511 whole entry, looked up): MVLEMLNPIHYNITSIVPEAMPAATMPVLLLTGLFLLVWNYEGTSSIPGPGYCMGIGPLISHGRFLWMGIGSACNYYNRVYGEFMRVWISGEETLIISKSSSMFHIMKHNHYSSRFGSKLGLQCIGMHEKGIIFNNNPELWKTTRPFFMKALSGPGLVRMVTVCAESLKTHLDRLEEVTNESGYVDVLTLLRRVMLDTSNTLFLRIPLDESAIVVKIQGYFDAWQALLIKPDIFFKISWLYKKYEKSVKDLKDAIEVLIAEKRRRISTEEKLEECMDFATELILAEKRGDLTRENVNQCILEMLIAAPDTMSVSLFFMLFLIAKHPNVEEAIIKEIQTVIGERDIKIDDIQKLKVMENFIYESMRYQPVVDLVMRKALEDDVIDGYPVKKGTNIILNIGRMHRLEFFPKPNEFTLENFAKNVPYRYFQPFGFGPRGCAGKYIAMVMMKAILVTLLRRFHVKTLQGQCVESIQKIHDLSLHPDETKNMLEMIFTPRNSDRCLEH
# [9] = qHTS assay to identify small molecule antagonists of the thyroid receptor (TR) signaling pathway (AID 743065); note: nearly all actives have a fitted effect of over 55% in size; note: potency is the fitted concentration of half-maximal effect
# Summary of the method: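 GH3.TRE-Luc rat pituitary cells carrying two TR response elements driving luciferase were plated for 4 h, given compound plus 1 nM T3 (final), and incubated 23.5 h at 37 C. ONE-Glo luminescence measured reporter inhibition; CellTiter-Fluor fluorescence tracked cytotoxicity.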
# [10] = target: Estrogen receptor (Homo sapiens) (UniProt P03372); experiment: qHTS assay to identify small molecule antagonists of the estrogen receptor alpha (ER-alpha) signaling pathway (AID 743069; active = well fitted curve in the direction sought with a large enough effect in the signal ratio in the repeat runs, not every such curve was filed as active; the % refers to the signal ratio)
# Estrogen receptor (Homo sapiens), sequence (P03372 whole entry, looked up): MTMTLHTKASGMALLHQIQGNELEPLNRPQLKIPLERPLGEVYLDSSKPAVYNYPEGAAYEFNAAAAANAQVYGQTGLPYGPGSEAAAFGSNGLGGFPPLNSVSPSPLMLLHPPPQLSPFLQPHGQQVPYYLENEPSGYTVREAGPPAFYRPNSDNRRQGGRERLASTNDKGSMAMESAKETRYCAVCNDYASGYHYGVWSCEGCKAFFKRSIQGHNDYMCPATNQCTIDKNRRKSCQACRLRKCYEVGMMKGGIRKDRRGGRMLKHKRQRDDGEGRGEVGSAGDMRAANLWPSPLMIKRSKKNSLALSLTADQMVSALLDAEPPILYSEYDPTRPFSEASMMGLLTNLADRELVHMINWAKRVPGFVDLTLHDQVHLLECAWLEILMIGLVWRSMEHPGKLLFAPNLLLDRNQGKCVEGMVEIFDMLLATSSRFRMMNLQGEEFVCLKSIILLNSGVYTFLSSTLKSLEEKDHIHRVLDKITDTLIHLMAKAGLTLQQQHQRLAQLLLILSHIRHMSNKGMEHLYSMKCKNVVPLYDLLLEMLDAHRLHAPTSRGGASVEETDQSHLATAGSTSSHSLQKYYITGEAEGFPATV
# Summary of the method: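 Screening used a UAS-driven beta-lactamase reporter integrated into HEK293 cells expressing ER-alpha, stimulated with 17beta-estradiol alongside test compounds over 18 hr at 37C; signal came from LiveBLAzer B/G FRET fluorescence.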
# [11] = target: Estrogen receptor (Homo sapiens) (UniProt P03372); experiment: qHTS assay to identify small molecule agonists of the estrogen receptor alpha (ER-alpha) signaling pathway (AID 743075; calls by dose curve)
# [12] = qHTS assay to identify small molecule antagonists of the estrogen receptor alpha (ER-alpha) signaling pathway - cell viability counter screen (AID 743074; calls by dose curve; note: nearly all actives have a fitted effect of over 45% in size)
# [13] = target: Estrogen receptor (Homo sapiens) (UniProt P03372); experiment: qHTS assay to identify small molecule agonists of the estrogen receptor alpha (ER-alpha) signaling pathway using the BG1 cell line (AID 743079); note: nearly all actives have a fitted effect of over 20% in size; note: potency is the fitted concentration of half-maximal effect
# [14] = qHTS assay to identify small molecule antagonists of the estrogen receptor alpha (ER-alpha) signaling pathway using the BG1 cell line (AID 743080; calls by dose curve;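 note: BG1 cells stimulated with 17beta-estradiol alongside compound; series mostly up to about 70 µM; nearly all actives have a fitted effect of over 25% in size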)
# Summary of the method: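 Readout is ONE-Glo luminescence, taken 30 min at room temperature after reagent addition, preceded by a CellTiter-Fluor viability read; BG1-Luc-4E2 cells had received compound and 17beta-estradiol for 21.5 h at 37 C.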
# [15] = qHTS assay to identify small molecule antagonists of the thyroid receptor (TR) signaling pathway - cell viability counter screen (AID 743064); note: nearly all actives have a fitted effect of over 50% in size; note: potency is the fitted concentration of half-maximal effect
# Summary of the method: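 Rat GH3 pituitary tumor cells stably expressing two TR response elements driving luciferase were plated, rested 4 h, then dosed with library compounds and T3 (1 nM final). After 23.5 h at 37 °C, CellTiter-Fluor was added for 30 min and fluorescence recorded.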
Structure (SMILES),outcome [1],Potency [2],Potency [3],Potency [4],Potency [5],Potency [6],outcome [7],Potency [8],Potency (Aromatase (Homo sapiens)),Potency [9],outcome [10],Potency [11],outcome [12],Potency [13],outcome [14],Potency [15]
CO/N=C(/C(=O)N[C@@H]1C(=O)N2C(C(=O)OCOC(=O)C(C)(C)C)=C(C)CS[C@H]12)c1csc(N)n1,inactive,inactive,inactive,inactive,inactive,inactive,inactive,inactive,inactive,,,,,,,
NC(=O)c1ccc(N)cc1,inactive,inactive,inactive,inactive,inactive,inactive,inactive,inactive,inactive,inactive,inactive,inactive,,,,
CCCN(CCC)CCc1cccc2c1CC(=O)N2,inactive,inactive,inactive,inactive,inactive,inactive,inactive,inactive,inactive,inactive,,,inactive,,,
NCCCNCCSP(=O)(O)O,inactive,inactive,inactive,inactive,inactive,inactive,inactive,inactive,inactive,inactive,inactive,inactive,inactive,inactive,,
Nc1c2c(nc3ccccc13)CCCC2O (stereo unspecified),inactive,inactive,inactive,inactive,inactive,inactive,,inactive,,,inactive,inactive,inactive,inactive,inactive,
CCC=O,inactive,inactive,inactive,inactive,inactive,inactive,inactive,inactive,inactive,inactive,inactive,,inactive,,,
NC(CSCC(=O)O)C(=O)O (stereo unspecified),inactive,inactive,inactive,inactive,inactive,inactive,inactive,inactive,inactive,,inactive,inactive,inactive,inactive,,
CCOC(=O)CC(C)=O,inactive,inactive,inactive,inactive,inactive,inactive,inactive,inactive,,inactive,,,,,,
N[C@H](C(=O)O)c1ccc(O)cc1,inactive,inactive,inactive,inactive,inactive,inactive,,inactive,inactive,,inactive,inactive,inactive,inactive,,
CC(C)(C)c1ccc(O)c(O)c1,inactive,17.8 µM (active) and 6.11 µM (active),12.6 µM (active) and 7.27 µM (active),12.6 µM (active) and 10.5 µM (active),inactive,inactive,inactive,inactive,inactive and 12.6 µM (active),56.3 µM (active) and 24.3 µM (active),,,inactive,,,70.9 µM (active) and 56.1 µM (active)
C=CCCCCCCCCC=O,inactive,inactive,inactive,inactive,inactive,inactive,inactive,inactive,inactive,,,inactive,inactive,inactive,inactive,inactive
CC(C)(C)c1nnc(NS(=O)(=O)c2ccccc2)s1,inactive,inactive,inactive,inactive,inactive,inactive,inactive,inactive,inactive,inactive,inactive,inactive,inactive,inactive,inactive,
CC(C)CCCC(C)N (stereo unspecified),inactive,inactive,inactive,inactive,inactive,inactive,inactive,inactive,inactive,inactive,inactive,inactive,inactive,21.1 µM (active),,
CC(=O)N(CC(O)CO)c1c(I)c(C(=O)NCCO)c(I)c(C(=O)NCC(O)CO)c1I (stereo unspecified),inactive,inactive,inactive,inactive,inactive,inactive,inactive,inactive,inactive,inactive,,,,,,inactive
COC(=O)c1cc(C(=O)OC)cc(S(=O)(=O)O)c1,inactive,inactive,inactive,inactive,inactive,inactive,inactive,inactive,inactive,inactive,,,inactive,,,
CC(C)NCC(O)c1ccc(NS(C)(=O)=O)cc1 (stereo unspecified),inactive,inactive,inactive,inactive,inactive,inactive,inactive,inactive,,inactive,,,inactive,,,
CCO[Si](CCC1CCC2OC2C1)(OCC)OCC (stereo unspecified),inactive,inactive,inactive,inactive,inactive,inactive,inactive,inactive,inactive,inactive,inactive,inactive,inactive,inactive,,
Cn1c(N)c(N=O)c(=O)n(C)c1=O,inactive,inactive,inactive,inactive,inactive,inactive,inactive,inactive,inactive,inactive,,,inactive,,,inactive
COC(=O)CC(C)=O,inactive,inactive,inactive,inactive,inactive,inactive,inactive,inactive,inactive,inactive,,,inactive,,,inactive
N#Cc1ccc(C2CCCc3cncn32)cc1 (stereo unspecified),inactive,inactive,inactive,inactive,inactive,inactive,,inactive,,,,inactive,,inactive,,inactive
OC[C@]1(O)OC[C@@H](O)[C@H](O)[C@@H]1O,inactive,inactive,inactive,inactive,inactive,inactive,inactive,inactive,inactive,inactive,,,inactive,,,inactive
CC/C=C\CC/C=C/C(OCC)OCC,inactive,43.3 µM (active),48.6 µM (active),61.1 µM (active),inactive,inactive,inactive,inactive,,,,,,,,
COC(=O)c1ccc(C)cc1C1=NC(C)(C(C)C)C(=O)N1 (stereo unspecified),inactive,inactive,inactive,inactive,inactive,inactive,inactive,inactive,inactive,inactive,,,inactive,,,inactive

# Source: PubChem BioAssay (Tox21)
